The values that follow come from PubChem BioAssay (NCI).

About 83,000 compounds went through this panel and 20% of them were active in at least one assay; those are over-represented in the sample as a whole.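 A percent growth of 40 corresponds to 60% growth inhibition; 0 means no net growth; -100 means all cells died. Active threshold: below 10.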 A number with no mark means an inactive call. Calls of active or inactive are those of the source.

Assay in all cases: NCI-60 one-dose screen, 48 h (100 = growth as untreated, 0 = no growth, -100 = all killed)
The subject of one assay is HCT-15 colon. The conditions noted are these: 10 µM unless noted.
In another assay the test system is HT29 colon. The conditions noted are these: 10 µM unless noted.
Another assay concerns SNB-75 CNS. The following applies: 10 µM unless noted.
Another assay relates to SNB-19 CNS. The following applies: 10 µM unless noted.
Another assay relates to U251 CNS. The following applies: 10 µM unless noted.
In the next assay the test system is SK-MEL-5 melanoma. The conditions noted are these: 10 µM unless noted.
For a further assay, the system named is UACC-62 melanoma. The conditions noted are these: 10 µM unless noted.
A further assay relates to LOX IMVI melanoma. The conditions noted are these: 10 µM.
Another assay concerns SK-MEL-28 melanoma. The following applies: 10 µM unless noted.
Another assay has as its system SK-MEL-2 melanoma. The conditions noted are these: 10 µM unless noted.
The next assay concerns EKVX NSCLC. The following applies: 10 µM unless noted.
The subject of a further assay is SN12C renal. The following applies: 10 µM unless noted.
Another assay concerns UO-31 renal. The conditions noted are these: 10 µM unless noted.
The subject of the next assay is TK-10 renal. The following applies: 10 µM unless noted.
In a further assay the test system is ACHN renal. The following applies: 10 µM unless noted.
The test system of a further assay is CAKI-1 renal. The conditions noted are these: 10 µM unless noted.
Another assay deals with A498 renal. The conditions noted are these: 10 µM unless noted.
For a further assay, the system named is CCRF-CEM leukemia. The conditions noted are these: 10 µM unless noted.
The next assay has as its system PC-3 prostate. The following applies: 10 µM unless noted.
Another assay concerns MOLT-4 leukemia. The following applies: 10 µM unless noted.

On to `Oc1cc(O)c2c(c1)O[C@H](c1ccc(O)c(O)c1)[C@@H](O)C2`, for which the growth with HCT-15 colon is 100%; in the assay with HT29 colon, 97.5%; in the assay with SNB-75 CNS, 83.6%; in the assay with SNB-19 CNS, 101%; in the assay with U251 CNS it was 97.9%; with SK-MEL-5 melanoma it was 104%. In addition, the growth with UACC-62 melanoma is 106%; in the assay with LOX IMVI melanoma it was 100%; in the assay on SK-MEL-28 melanoma, 110%; with SK-MEL-2 melanoma, 106%; with EKVX NSCLC it was 99.4%; with SN12C renal, 102%. Besides, the growth in the assay with UO-31 renal is 89.5%; with TK-10 renal, 106%; with ACHN renal, 98%; in the assay with CAKI-1 renal, 99.4%; in the assay with A498 renal, 120%; in the assay with CCRF-CEM leukemia it was 94.4%.
For `C/C=C/C1OCC(CC)C(CCC)O1` (stereo not drawn), the growth was 111% with HCT-15 colon; 105% with HT29 colon; 90.2% in the assay with SNB-75 CNS; 99.7% in the assay with SNB-19 CNS; 104% with U251 CNS; 98.9% with PC-3 prostate. Also, the growth in the assay on UACC-62 melanoma was 101%; with LOX IMVI melanoma, 113%; with SK-MEL-28 melanoma, 112%; with SK-MEL-2 melanoma it was 102%; in the assay on EKVX NSCLC it was 105%; in the assay on SN12C renal it was 99.5%. Further, the growth was 81.1% with UO-31 renal; 101% in the assay with TK-10 renal; 110% in the assay on ACHN renal; 99.9% in the assay with CAKI-1 renal; 91.7% with A498 renal; 85.4% with CCRF-CEM leukemia. Further, the growth in the assay with MOLT-4 leukemia was 94%.
As to `Nc1nc2nnc(-c3ccccc3)c(-c3ccccc3)n2n1`, the growth with HCT-15 colon was 94.7%; in the assay with HT29 colon it was 97.4%; in the assay on SNB-75 CNS, 91.4%; with SNB-19 CNS, 80%; in the assay on U251 CNS, 111%; with SK-MEL-5 melanoma it was 86.5%. The growth in the assay with UACC-62 melanoma is 87.8%; with LOX IMVI melanoma it was 87.6%; with SK-MEL-28 melanoma it was 86.3%; in the assay with SK-MEL-2 melanoma, -2.91% (active); in the assay with EKVX NSCLC it was 92.8%; with SN12C renal, 94.7%. Further, the growth was 106% with UO-31 renal; 121% in the assay with TK-10 renal; 98.1% in the assay with ACHN renal; 96.2% in the assay with CAKI-1 renal; 87.4% with A498 renal; 102% with CCRF-CEM leukemia. In addition, the growth in the assay with MOLT-4 leukemia was 103%.
Turning to `Nc1ccc(F)c(Cl)c1F`, the growth with HCT-15 colon was 111%; in the assay on HT29 colon, 108%; in the assay on SNB-75 CNS, 89.3%; in the assay on SNB-19 CNS, 110%; with U251 CNS, 116%; in the assay with PC-3 prostate, 84.1%. Further, the growth was 103% in the assay on UACC-62 melanoma; 95.3% in the assay with LOX IMVI melanoma; 109% with SK-MEL-28 melanoma; 108% with SK-MEL-2 melanoma; 107% in the assay on EKVX NSCLC; 104% in the assay with SN12C renal. Further, the growth is 98.7% in the assay with UO-31 renal; 108% with TK-10 renal; 106% in the assay with ACHN renal; 97.5% in the assay with CAKI-1 renal; 99.4% in the assay with CCRF-CEM leukemia; 108% with MOLT-4 leukemia.
Take `CC(=O)NC(CCc1ccc(Cl)c(Cl)c1)c1cccc(O)c(=O)c1` (stereo not drawn): the growth was 29.9% in the assay with HCT-15 colon; 27.6% with HT29 colon; 18.7% in the assay on SNB-75 CNS; 23.7% in the assay with SNB-19 CNS; 13.7% with U251 CNS; -31.8% (active) with SK-MEL-5 melanoma. Moreover, the growth in the assay on UACC-62 melanoma was -57.7% (active); in the assay on LOX IMVI melanoma, -2.69% (active); in the assay on SK-MEL-28 melanoma, 19.5%; in the assay with SK-MEL-2 melanoma, 17.8%; in the assay on SN12C renal, 12.4%; with UO-31 renal, -20.9% (active). Moreover, the growth in the assay on TK-10 renal was 25.8%; with ACHN renal it was 17.5%; with CAKI-1 renal, -0.0278% (active); in the assay with A498 renal, 36%; with CCRF-CEM leukemia, 4.93% (active); with MOLT-4 leukemia, 4.68% (active).
Take `O=C(Nc1cccc(Cl)c1)c1ccc(Cl)cc1Cl`: the growth in the assay on HCT-15 colon was 96.3%; with HT29 colon it was 86.5%; in the assay with SNB-75 CNS it was 84.7%; in the assay on SNB-19 CNS, 96.9%; in the assay on U251 CNS, 90.7%; in the assay on SK-MEL-5 melanoma, 96.1%. Further, the growth in the assay on LOX IMVI melanoma is 98.5%; with SK-MEL-28 melanoma it was 101%; with SK-MEL-2 melanoma it was 95.6%; in the assay on EKVX NSCLC, 84.3%; in the assay on SN12C renal, 92.9%; with UO-31 renal it was 82.7%. In addition, the growth in the assay on TK-10 renal is 90.1%; in the assay with CAKI-1 renal, 92.2%; in the assay on A498 renal, 87.8%; in the assay on CCRF-CEM leukemia it was 89.6%; with MOLT-4 leukemia it was 87.9%.
On to `COc1ccc(C2CC(c3ccccc3)=Nc3ccccc3S2)cc1` (stereo not drawn), for which the growth is 98.3% in the assay on HCT-15 colon; 92.8% in the assay with HT29 colon; 80.7% with SNB-75 CNS; 93.8% in the assay on SNB-19 CNS; 82.7% in the assay with PC-3 prostate; 94.2% with SK-MEL-5 melanoma. Also, the growth with UACC-62 melanoma was 97.9%; in the assay on LOX IMVI melanoma, 95%; in the assay with SK-MEL-2 melanoma, 85.6%; with SN12C renal it was 103%; with UO-31 renal, 57.5%; in the assay with TK-10 renal it was 113%. Moreover, the growth was 103% in the assay with ACHN renal; 84% in the assay with CAKI-1 renal; 91.8% in the assay on A498 renal; 85.2% in the assay with CCRF-CEM leukemia; 77.6% in the assay on MOLT-4 leukemia.
Regarding `CC(C)Sc1ncnc2nc[nH]c12`, the growth in the assay with HCT-15 colon is 103%; in the assay with HT29 colon, 113%; with SNB-75 CNS, 115%; in the assay with SNB-19 CNS it was 99.5%; in the assay with U251 CNS it was 107%; in the assay with SK-MEL-5 melanoma, 104%. Moreover, the growth in the assay on UACC-62 melanoma was 93.3%; with LOX IMVI melanoma it was 100%; in the assay with SK-MEL-28 melanoma it was 82.8%; in the assay on SK-MEL-2 melanoma, 108%; in the assay with EKVX NSCLC it was 94.7%; with UO-31 renal, 95.9%. For the same compound, the growth was 116% with TK-10 renal; 99.6% in the assay with ACHN renal; 101% in the assay on CAKI-1 renal; 59.3% in the assay on A498 renal; 111% in the assay on CCRF-CEM leukemia; 146% with MOLT-4 leukemia.
In the case of `N#C/C(=C\NC(=S)N=Nc1c(O)[nH]c2ccccc12)c1nc2ccccc2s1`, the growth in the assay on HT29 colon was 106%; in the assay with SNB-75 CNS, 85.1%; with SNB-19 CNS, 104%; in the assay with U251 CNS, 92.5%; in the assay on PC-3 prostate, 86.1%; with SK-MEL-5 melanoma, 94.9%. Besides, the growth in the assay with UACC-62 melanoma was 94.3%; in the assay on LOX IMVI melanoma it was 96.6%; in the assay with SK-MEL-28 melanoma it was 112%; in the assay with SK-MEL-2 melanoma it was 105%; with EKVX NSCLC it was 99.3%; in the assay on SN12C renal, 110%. For the same compound, the growth is 79.2% in the assay on UO-31 renal; 140% in the assay on TK-10 renal; 89.6% with ACHN renal; 96.2% in the assay on CAKI-1 renal; 89% in the assay on A498 renal; 93.4% in the assay with CCRF-CEM leukemia. Besides, the growth in the assay with MOLT-4 leukemia was 99.4%.
